Article PMC7819943, “Rice protein-binding microarrays: a tool to detect cis-acting elements near promoter regions in rice”
Over roughly 68,000 sequences, “fluorescence intensity (a.u.)” has its median near 9,100; the highest 2% begin near 16,000. Only a selection was taken, and the highest values are over-represented in it overall.

The sequences below were run against OsWRKY34 (Oryza sativa, UniProt Q0JBA9 1-250) (assay: protein-binding microarray (RPBM); PBS, 2% BSA, 51.3 ng/ul salmon testes DNA, 50 uM zinc acetate, 200 nM TF, 25 C, 1 h; high values mean tight binding). Details: protein: recombinant; tags: N-terminal polyhistidine and DsRed monomer fusion (pET32a); label: CyDye5-dUTP incorporated in the synthesized complementary strand; 3' TTTTT single-stranded linker to array surface; dsDNA, one strand shown.
Sequence of OsWRKY34 (Q0JBA9 entry or part of it): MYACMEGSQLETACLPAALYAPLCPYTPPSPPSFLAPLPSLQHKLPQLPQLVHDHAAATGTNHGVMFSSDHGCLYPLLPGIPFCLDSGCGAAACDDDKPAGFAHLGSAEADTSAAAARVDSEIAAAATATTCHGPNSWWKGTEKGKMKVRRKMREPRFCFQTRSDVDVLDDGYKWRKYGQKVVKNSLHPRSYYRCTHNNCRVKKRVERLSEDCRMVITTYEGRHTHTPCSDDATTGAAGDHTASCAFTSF
In short: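 The binding signal is fluorescence intensity per feature, in arbitrary units, read on an Axon 4000B scanner. Polyhistidine- and DsRed-tagged transcription factors (N-terminal fusions) from E. coli BL21-CodonPlus were purified on Ni–NTA and applied at 200 nM for 1 h at 25 °C to a double-stranded, BSA-blocked custom Agilent array in buffer with 50 µM zinc acetate.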
With “CCCCGCTCGCGGCCCGGTCGCGCCAAACATCGTCCGACTCCGGAGTCACCTAGTGCAG” the binding signal was 9010 fluorescence intensity (a.u.).
In the case of “TCCACAACTGATTTTATTCCGACTTGTTTTTTTTTCTTTTCGGAGTCACCTAGTGCAG”, the binding signal is reported as 10800 fluorescence intensity (a.u.).
With “TTACTACTTCACCGTCTCTTTTTCTTCCTCAGCGCACAAACGGAGTCACCTAGTGCAG” the binding signal was 9610 fluorescence intensity (a.u.).
With “AGACGGAGGAGGACAAGGACATAGGGGAGGAGGGGCGAGGCGGAGTCACCTAGTGCAG” the binding signal was 9530 fluorescence intensity (a.u.).
For “ATTTCTTTTTGTTGTGTTATCGTGTTGTTTCGTCACTAGTCGGAGTCACCTAGTGCAG”, the binding signal was 19600 fluorescence intensity (a.u.).
With “GCCGTTTCTTCTTTCTTTTTTTTTTCCGTGTGTGTCGTTTCGGAGTCACCTAGTGCAG” the binding signal was 16600 fluorescence intensity (a.u.).
“TTTTTCGTTTCCTTTCCGTGTTCTTTTTTTTTTCTTCCATCGGAGTCACCTAGTGCAG” was tested, and the binding signal was 10100 fluorescence intensity (a.u.).
In the case of “GTGGATTTTTTTTTTCTTTTCTTTTTTCGTTGTTATTTGTCGGAGTCACCTAGTGCAG”, the binding signal is reported as 10600 fluorescence intensity (a.u.).
In the case of “ATGTTGTCGTGTATCATTTGTTTTTCTTATGTTATTTTCTCGGAGTCACCTAGTGCAG”, the binding signal is reported as 10700 fluorescence intensity (a.u.).
For “TTTTTCCGTGTGTGTCGTTTCGTTCTTGTTTGTTCGGGTCCGGAGTCACCTAGTGCAG”, the binding signal was 12400 fluorescence intensity (a.u.).
“ACACCTTCAATCGCTCTCTCATGAATTAACCGAACAAGACCGGAGTCACCTAGTGCAG” was tested, and the binding signal was 9340 fluorescence intensity (a.u.).
In the case of “GTAGTAGGTAGCAGCAGTCTCAAACATGTCTTCTGAGTAGCGGAGTCACCTAGTGCAG”, the binding signal is reported as 9420 fluorescence intensity (a.u.).
In the case of “CGTGTTCTTGCCTGCGTATATACGGTGTACGTACACACGTCGGAGTCACCTAGTGCAG”, the binding signal is reported as 8870 fluorescence intensity (a.u.).
With “GCTAGCTGCTGTCTTGTGTTGTGTTGTGTTGTGTGGCATGCGGAGTCACCTAGTGCAG” the binding signal was 8220 fluorescence intensity (a.u.).
With “AGATTTTGGGTGTGTTTGGTTGCTTGCATTGTTTTAGTCTCGGAGTCACCTAGTGCAG” the binding signal was 9320 fluorescence intensity (a.u.).
“TATACTTGTTGGCTGCTGCTTTGTGTGTGGTGTGTTGTTTCGGAGTCACCTAGTGCAG” was tested, and the binding signal was 10400 fluorescence intensity (a.u.).
“AGAGCTTGTGTGGTGGTGGGGCATCAGTGTGTCAGTTGTGCGGAGTCACCTAGTGCAG” was tested, and the binding signal was 17100 fluorescence intensity (a.u.).
With “TGGGTTGGGATTTGTGCTTGTTTTTTTTTTTTGTGCGTGTCGGAGTCACCTAGTGCAG” the binding signal was 16600 fluorescence intensity (a.u.).
With “GTGTGTTGGAGCTGCCGGTGTGTGGGTGGGGTTATTTTTTCGGAGTCACCTAGTGCAG” the binding signal was 25100 fluorescence intensity (a.u.).
In the case of “GGGGCTGCTTGGGCTTGTGTTGTTTTTTTGGCAGATGCATCGGAGTCACCTAGTGCAG”, the binding signal is reported as 19100 fluorescence intensity (a.u.).
With “CTTTGCTTGGTTGCTTGTGTTGTGTGCTGTGCTGTGCAGTCGGAGTCACCTAGTGCAG” the binding signal was 8220 fluorescence intensity (a.u.).
For “TTTTTTTTTTTTGTTGGGCTTGTGACTTGTGGGGTGTGCACGGAGTCACCTAGTGCAG”, the binding signal was 11600 fluorescence intensity (a.u.).
“AAGGGCAGAGGAGAGGAGTTGCAGTGTGGTGTGTGGCATGCGGAGTCACCTAGTGCAG” was tested, and the binding signal was 8870 fluorescence intensity (a.u.).
In the case of “TCTTGGCGCTGTCGGTGTGTGGGTGGCGTTATATTTTTTTCGGAGTCACCTAGTGCAG”, the binding signal is reported as 9900 fluorescence intensity (a.u.).
For “AATTTTTTTTGGGGTTGCTGCTGTTTTTTTTGTGGAGGTTCGGAGTCACCTAGTGCAG”, the binding signal was 9450 fluorescence intensity (a.u.).
“ACACTCAAACGACACTTCACGCATCTCTCCTGAAATCTTGCGGAGTCACCTAGTGCAG” was tested, and the binding signal was 8780 fluorescence intensity (a.u.).
With “ACTTCAGATGTTTCTTGTTCCTACACTTCGCTGCTTCAGTCGGAGTCACCTAGTGCAG” the binding signal was 11800 fluorescence intensity (a.u.).
In the case of “CTCCTCTCTCTCTCAGCTCACCACACCTCGAGTCGCCGCCCGGAGTCACCTAGTGCAG”, the binding signal is reported as 8180 fluorescence intensity (a.u.).
With “ACTGCTGTCTCCGCGTTACTCTACGCATGCATGCATGTATCGGAGTCACCTAGTGCAG” the binding signal was 10000 fluorescence intensity (a.u.).
For “AGGGAGAGTGTGGGTGCGTGGGGCATATGGTGGTGCGGTGCGGAGTCACCTAGTGCAG”, the binding signal was 9950 fluorescence intensity (a.u.).
In the case of “CCCTTGGGTTGGGTTGTGTTGCTCCCTCTGCTGCATTAATCGGAGTCACCTAGTGCAG”, the binding signal is reported as 18100 fluorescence intensity (a.u.).
With “CCCTCCCCTCTGCTTCCGTTCCCTTGGGTTGGGTTGTGTTCGGAGTCACCTAGTGCAG” the binding signal was 8480 fluorescence intensity (a.u.).
With “GGGGTGGACTGGGGTGTTTGGCTGCGTGAGTGCGGAGCGGCGGAGTCACCTAGTGCAG” the binding signal was 8920 fluorescence intensity (a.u.).
With “GGTGAGTTCTTGATTTGGGCGTGGAGCTTTTTTTCTTGGTCGGAGTCACCTAGTGCAG” the binding signal was 8170 fluorescence intensity (a.u.).
For “GGTGGGTGTGTGCTTGTTTCGGCGTGTGATTTGGGCGGAGCGGAGTCACCTAGTGCAG”, the binding signal was 16500 fluorescence intensity (a.u.).
In the case of “TATTCGATTTTGGGTGGTGGTTGTTAAGTTGGCATTTGCACGGAGTCACCTAGTGCAG”, the binding signal is reported as 18300 fluorescence intensity (a.u.).
In the case of “GTGGTTATTCAATTTGTTGCTTGTTTTTGTTTCAAGTTGGCGGAGTCACCTAGTGCAG”, the binding signal is reported as 10700 fluorescence intensity (a.u.).
“TATATCATATGCGGGCGTGATCTATTGGGGCGGGGTGTGGCGGAGTCACCTAGTGCAG” was tested, and the binding signal was 20000 fluorescence intensity (a.u.).
“ATTCTGATTGGGTGTGGTTGGTTTGATTTTCTGTTAAGCACGGAGTCACCTAGTGCAG” was tested, and the binding signal was 11700 fluorescence intensity (a.u.).
In the case of “CTGCTGTGTTGCACATTTTTCTGCTCTGTATACCTATAATCGGAGTCACCTAGTGCAG”, the binding signal is reported as 12200 fluorescence intensity (a.u.).
“TGGGTGGGTGCGGCGTGGAGTGACGTGGCGGCGGGTGTGGCGGAGTCACCTAGTGCAG” was tested, and the binding signal was 8590 fluorescence intensity (a.u.).
In the case of “GAAAGATTTTCACCGTTTGGGTAGGTTGGGGATGGGATGACGGAGTCACCTAGTGCAG”, the binding signal is reported as 11400 fluorescence intensity (a.u.).
For “TTGCTAAAAAGTCAACGGTGTCAAATATTTCGAAACGGAGCGGAGTCACCTAGTGCAG”, the binding signal was 12300 fluorescence intensity (a.u.).
With “CTGGGATTTGGTGGAGCTCCTGCGGTGGGGTGCCAGTGATCGGAGTCACCTAGTGCAG” the binding signal was 12200 fluorescence intensity (a.u.).
With “TAATATTAATAAATAAAAAACCAGCGGTCGAACCGTTGACCGGAGTCACCTAGTGCAG” the binding signal was 13000 fluorescence intensity (a.u.).
For “ACCTACTTTTCGTCCCTTAATTCTGTGGCTATGTTCAAATCGGAGTCACCTAGTGCAG”, the binding signal was 12700 fluorescence intensity (a.u.).
For “ATCACCTTGCTCGATCGCCTCCGTTGTTTTGCACTAAATTCGGAGTCACCTAGTGCAG”, the binding signal was 8620 fluorescence intensity (a.u.).
For “TTCCAACTACCTAGCTCAGCTTAGTCTCTGGTTGACCATTCGGAGTCACCTAGTGCAG”, the binding signal was 8450 fluorescence intensity (a.u.).
In the case of “CCCGCGGCGGCGGGGTGGAGGCGACGGCGGTGGTGGTGGGCGGAGTCACCTAGTGCAG”, the binding signal is reported as 8590 fluorescence intensity (a.u.).
In the case of “GGGTTGATGTGTGGTGAAGGGTAGGTAATTTGTAGGAGTACGGAGTCACCTAGTGCAG”, the binding signal is reported as 10800 fluorescence intensity (a.u.).
With “GCCTTTTTTCCTTTGTCTTTTTCCGGCCCGCGTTCTTTTTCGGAGTCACCTAGTGCAG” the binding signal was 17400 fluorescence intensity (a.u.).
“CCTTCACCTCCTTGCAAGTTCCATTCTTTCATCTCGCTTCCGGAGTCACCTAGTGCAG” was tested, and the binding signal was 16500 fluorescence intensity (a.u.).
With “TTGGGTGGAGGATTTGGAATTTGACCGGTTGACTTAGGGTCGGAGTCACCTAGTGCAG” the binding signal was 11900 fluorescence intensity (a.u.).
With “CTCGCTAGCCCTCTGAACCTTGCAGTTTGTTGTTTGCACCCGGAGTCACCTAGTGCAG” the binding signal was 13600 fluorescence intensity (a.u.).
With “TTCTTTTTTTGGCTTCCTTTTTTTTGTGTGTATATATGTACGGAGTCACCTAGTGCAG” the binding signal was 13700 fluorescence intensity (a.u.).
“GAGGGGAGGAAGAAGAGGTGGGTGAGAATGACACGTGGGGCGGAGTCACCTAGTGCAG” was tested, and the binding signal was 10600 fluorescence intensity (a.u.).
With “ACACATATTTATTTTCTCCACTACCACAGAAGGAACTTTTCGGAGTCACCTAGTGCAG” the binding signal was 9140 fluorescence intensity (a.u.).
“AATCGATTCTCCACTACTCTCTCGTCATTGTTCCCATGTTCGGAGTCACCTAGTGCAG” was tested, and the binding signal was 20100 fluorescence intensity (a.u.).
With “GCGGGTGTGGCATTGTGGGTAATCTCGGCCGTTCAAATATCGGAGTCACCTAGTGCAG” the binding signal was 17300 fluorescence intensity (a.u.).
